Data on 15 compounds can be found in PubChem BioAssay AID489043 (National Center for Advancing Translational Sciences (NCATS), 2010).

Results filed as inconclusive are left out. The source made the active and inactive calls. Calls follow the shape of the dose curve; as a rule, active = well fitted activation curve with a large enough effect; inconclusive = small, poorly fitted or top-dose-only effect; inactive = flat fitted curve, though single readings scatter.
Potency is read from the fitted curve at half-maximal effect.

Sequence of Relaxin receptor 2 (Homo sapiens) (Q8WXD0 whole entry, looked up): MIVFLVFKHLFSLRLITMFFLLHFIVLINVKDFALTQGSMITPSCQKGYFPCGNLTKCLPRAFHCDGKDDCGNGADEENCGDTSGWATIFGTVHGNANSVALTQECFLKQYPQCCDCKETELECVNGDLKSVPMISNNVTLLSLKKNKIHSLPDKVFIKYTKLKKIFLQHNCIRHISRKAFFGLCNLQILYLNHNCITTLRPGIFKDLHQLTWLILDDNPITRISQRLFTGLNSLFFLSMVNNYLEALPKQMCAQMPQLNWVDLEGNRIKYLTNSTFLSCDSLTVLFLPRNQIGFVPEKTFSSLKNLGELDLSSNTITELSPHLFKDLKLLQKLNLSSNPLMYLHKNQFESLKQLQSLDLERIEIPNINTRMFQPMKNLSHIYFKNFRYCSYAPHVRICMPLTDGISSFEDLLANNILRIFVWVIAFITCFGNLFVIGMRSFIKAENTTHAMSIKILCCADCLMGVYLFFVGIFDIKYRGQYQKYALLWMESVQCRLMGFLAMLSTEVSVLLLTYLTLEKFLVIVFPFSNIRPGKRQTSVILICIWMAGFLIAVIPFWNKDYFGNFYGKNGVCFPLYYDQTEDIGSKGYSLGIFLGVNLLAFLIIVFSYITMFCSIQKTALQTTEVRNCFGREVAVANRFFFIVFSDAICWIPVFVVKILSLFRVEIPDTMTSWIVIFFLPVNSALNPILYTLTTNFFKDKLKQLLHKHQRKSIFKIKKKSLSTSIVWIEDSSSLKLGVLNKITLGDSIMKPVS

This assay addresses Relaxin receptor 2 (Homo sapiens) (UniProt Q8WXD0). Nature of the assay: qHTS Assay for Agonists of the Relaxin Receptor RXFP1: RXFP2 Hit Validation. Also: nearly all actives have a fitted effect of over 65% in size. Particulars: HEK293 RXFP2 cAMP TR-FRET, 30 min; series mostly up to 115 µM. The method in brief: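 Concentration-response EC50s (Hill equation) come from a cAMP TR-FRET assay in HEK293 RXFP2 cells, compound for 30 min at 37C with PDE4 inhibitor.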
For orientation: Quantitative high-throughput screening tests each substance at several concentrations.
With `O=c1oc2cc(O)c(Cl)cc2c2ccccc12`, the Potency was 6.9 µM (active).
In the case of `CN(C)CCCn1c(SCC(=O)Nc2nc(-c3cccc(Br)c3)cs2)nc2ccccc2c1=O` it was “inactive”; in that of `CCOC(=O)N1CCN(S(=O)(=O)c2c(C)nc3scc(C)n3c2=O)CC1`, 30.9 µM (active); in that of `COc1cccc(C(=O)CSc2nnc(-c3cc(OC)cc(OC)c3)o2)c1`, 10.9 µM (active).
Take `CCN1CCN(C(=O)CCc2nnc3ccc(N4CCC5(CC4)OCCO5)nn23)CC1`: the Potency is 38.9 µM (active).
Consider `CCOC(=O)CNC(=O)CSc1nc2c(C)cccc2cc1CC`, for which the Potency is 19.4 µM (active).
As to `COC(=O)[C@@H]1C[C@@]2(O)[C@H](O)[C@H](O)[C@H](O)C[C@H]2N1Cc1cc(F)ccc1F`, the Potency entry is “inactive”.
Consider `CCN(CC)CCCN1C=C2C(=O)C(C)(OC(=O)C3CCCC3)C(=O)C=C2C=C1c1ccsc1` (stereo not given), for which the Potency result was “inactive”.
Take `Cc1cc2nc3ccc(=[N+](C)C)cc-3sc2cc1N`: the Potency entry was “inactive”.
On to `COC(=O)c1c(N2C(=O)CC(Sc3ncccc3C(=O)O)C2=O)sc(C)c1C` (stereo not given), for which the Potency entry is “inactive”.
Regarding `O=S(=O)(c1cccc(-c2cn3cccnc3n2)c1)N1CCOCC1`, the Potency is 34.6 µM (active).
Consider `COc1ccccc1CNS(=O)(=O)c1cc(CN2C(=O)c3cccnc3C2=O)ccc1OC`, for which the Potency is 30.9 µM (active).
Consider `CCN(CC)S(=O)(=O)c1ccc(C)c(NC(=O)Cn2cnc3cc([N+](=O)[O-])ccc3c2=O)c1`, for which the Potency is 30.9 µM (active).
As for `O=C(O)c1cc(-c2ccco2)nc2ccc(Br)cc12`, the Potency is 17.3 µM (active).
For the compound `CC(C(=O)Nc1cccnc1)n1cc([N+](=O)[O-])cn1` (stereo not given), the Potency result was “inactive”.
